Here are results for 31 compounds from PubChem BioAssay (NCATS).

SMILES strings stand for the structures. Records with an inconclusive call do not appear. Unmarked numbers belong to inactive results. Active and inactive are the calls of the source. Unless noted, the call rests on the fitted dose curve; in most records, active means well fitted curve in the direction sought with a large enough effect; inconclusive means small, poorly fitted or top-dose-only effect, or another doubt; inactive means no such curve, though single readings can be large; an effect the other way counts as inactive or inconclusive.

In assay [1] the target is Aldehyde dehydrogenase, mitochondrial (Homo sapiens) (UniProt P05091). Kind of assay: qHTS for Inhibitors of the Aldehyde Dehydrogenase Family (ALDH2) Validation screens (AID 2061302; active means well fitted inhibition curve with a large enough effect; title and protocol of this record describe different tests;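 further: plate controls were DMSO vehicle for no effect and maximal DPI positive control response for full effect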). On the technique in general: Quantitative high-throughput screening tests each substance at several concentrations.
For assay [2] the target is unchanged. Description: qHTS for Inhibitors of the Aldehyde Dehydrogenase Family (ALDH2) Confirmatory screens (AID 2061303; active means well fitted inhibition curve with a large enough effect; title and protocol of this record describe different tests; further: on the % scale 0 is the no-effect control and ±100 the full control effect; nearly all actives have a fitted effect of over 45% in size).
Assay [3] in a line: qHTS for Inhibitors of the Aldehyde Dehydrogenase Family (ALDH1A2, ALDH1A3, ALDH2, ALDH3A1) (AID 2061307). Further: on the % scale 0 is the no-effect control and ±100 the full control effect; nearly all actives have a fitted effect of over 50% in size.
For assay [4], the target named is Retinaldehyde dehydrogenase 3 (Homo sapiens) (UniProt P47895). Kind of assay: qHTS for Inhibitors of the Aldehyde Dehydrogenase Family (ALDH1A3) Confirmatory screens (AID 2061311). Further: on the % scale 0 is the no-effect control and ±100 the full control effect; nearly all actives have a fitted effect of over 60% in size.
Assay [5] deals with Retinal dehydrogenase 2 (Homo sapiens) (UniProt O94788). Description: qHTS for Inhibitors of the Aldehyde Dehydrogenase Family (ALDH1A2) Confirmation screens (AID 2061314). Further: on the % scale 0 is the no-effect control and ±100 the full control effect; nearly all actives have a fitted effect of over 65% in size.
In assay [6] the target is Aldehyde dehydrogenase 1A1 (Homo sapiens) (UniProt P00352). Description: qHTS for Inhibitors of the Aldehyde Dehydrogenase Family (ALDH1A1) Confirmatory screens (AID 2061316). Further: on the % scale 0 is the no-effect control and ±100 the full control effect; nearly all actives have a fitted effect of over 65% in size.
The target of assay [7] is Retinaldehyde dehydrogenase 3 (Homo sapiens) (UniProt P47895). Kind of assay: qHTS for Inhibitors of the Aldehyde Dehydrogenase Family (ALDH1A3) Validation screen (AID 2061312). Further: on the % scale 0 is the no-effect control and ±100 the full control effect; nearly all actives have a fitted effect of over 45% in size.
The nature of assay [8]: BET inhibitor-based combinations targeting novel dependencies in MECOM-rearranged (r) AML: SET-2 cell line (AID 2202231).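 Further: plate controls were DMSO treated cells for no effect and wells without cells for full effect; nearly all actives have a fitted effect of over 35% in size.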 The conditions noted are these: SET-2 AML cells viability, CellTiter-Glo luminescence, 48 h; viability: active compounds read low, series mostly up to about 46 µM. The method, boiled down: (§1)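 Cells were plated at 500 per well and exposed to an 11-point dose series of each drug for 48 hr. Viability was measured by CellTiter-Glo luminescence, normalized to DMSO and empty-well controls, and summarized as AUC and per-cell-line Z-AUC.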
For orientation: Cellular ATP, detected with luciferase, serves as a proxy for viable cell number.

The nature of assay [9]: BET inhibitor-based combinations targeting novel dependencies in MECOM-rearranged (r) AML: HNT-34 cell line (AID 2202234). Further: nearly all actives have a fitted effect of over 35% in size. Further: potency means the concentration at half of the fitted maximal effect. The method, boiled down:
(§2)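 Activity is given as area under the curve and as Z-AUC, mean-centred within each cell line. It comes from 11-point dose curves normalized to DMSO and empty wells. CellTiter-Glo luminescence was read after 48 hr drug exposure of 500 cells/well.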

The nature of assay [10]: BET inhibitor-based combinations targeting novel dependencies in MECOM-rearranged (r) AML: UCSD-AML1 cell line (AID 2202235).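 Further: series mostly up to about 46 µM; plate controls were DMSO vehicle wells for no effect and blank wells for full effect; nearly all actives have a fitted effect of over 40% in size.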 In short, it runs like this: as §2
A short description of assay [11]: BET inhibitor-based combinations targeting novel dependencies in MECOM-rearranged (r) AML: AML-191 cell line (AID 2202236; further: nearly all actives have a fitted effect of over 35% in size; further: potency means the concentration at half of the fitted maximal effect). In short, it runs like this: as §1
A short description of assay [12]: BET inhibitor-based combinations targeting novel dependencies in MECOM-rearranged (r) AML: AML-194 cell line (AID 2202237;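 further: plate controls were vehicle wells for no effect and wells without cells for full effect; nearly all actives have a fitted effect of over 40% in size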). The method, boiled down:
as §1

Assay [13] is described as follows: BET inhibitor-based combinations targeting novel dependencies in MECOM-rearranged (r) AML: OCI-AML3 cell line (AID 2202232). Further: nearly all actives have a fitted effect of over 35% in size. Further: potency means the concentration at half of the fitted maximal effect. The settings on record: Potency: OCI-AML3 viability. The method, boiled down:
as §1

Assay [14] can be described thus: BET inhibitor-based combinations targeting novel dependencies in MECOM-rearranged (r) AML: MV-4-11 cell line (AID 2202233).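 Further: plate controls were DMSO for no effect and blank wells for full effect; nearly all actives have a fitted effect of over 45% in size.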 The method, boiled down: as §2

Turning to `O=C(O)/C=C/c1ccc(O)c(O)c1`, the Potency result in assay [1], in [2], in [3], in assay [4], in assay [5] and in assay [6] was “inactive” throughout.

Take `O=C(O)/C=C/c1cnc[nH]1`: the Potency result in assay [1] and in assay [7] was “inactive” in each case.

Usually viability stands for a read-out of living cells in per cent, often relative to untreated cells. Regarding `CC(C)C(=O)Nc1ccc([N+](=O)[O-])c(C(F)(F)F)c1`, the Potency entry in assay [1], in assay [7], in [9], in [10], in assay [11] and in assay [12] was “inactive” each time. Moreover, in assay [8], the viability is 93.1%.

Consider `CCC1(C)CC(=O)NC1=O` (stereo unspecified), for which the Potency result in [1], in assay [7], in assay [13], in assay [14], in assay [9] and in assay [10] was “inactive” in each case. For the same compound, the Potency entry in assay [11] and in assay [12] was “inactive” each time. Moreover, the viability in assay [8] is 115%.

In the case of `C[C@]12CCC(=O)C=C1CC[C@@H]1[C@@H]2[C@@H](O)C[C@@]2(C)[C@H]1CC[C@]2(O)C(=O)CO`, the Potency result in assay [1], in assay [7], in [13], in [14], in assay [9] and in assay [10] was “inactive” throughout. In assay [12], the Potency entry is “inactive”. Moreover, the viability in assay [8] was 113%. Besides, the Potency in assay [11] was 0.417 µM (active).

Turning to `CN[C@H]1CC[C@@H](c2ccc(Cl)c(Cl)c2)c2ccccc21`, the Potency entry in assay [1] and in [7] was “inactive” each time. Moreover, the values for the Potency in [13] and in assay [11] were 13.2 µM (active) and 18.6 µM (active), respectively.

For the compound `Cc1cn([C@H]2CC(N=[N+]=[N-])[C@@H](CO)O2)c(=O)[nH]c1=O` (stereo partly specified), the Potency entry in [1] and in assay [7] was “inactive” throughout.

On to `CCN(CC)CCOC(=O)C1(C2CCCCC2)CCCCC1`, for which the Potency entry in [1] and in [7] was “inactive” each time.

For the compound `O=C(C1CCCCC1)N1CC(=O)N2CCc3ccccc3C2C1` (stereo unspecified), the Potency result in assay [1], in assay [7], in assay [13], in assay [9], in assay [10] and in assay [11] was “inactive” each time. The Potency result in assay [12] is “inactive”. Moreover, the viability in [8] was 120%.

Turning to `C[C@H](NC(CCc1ccccc1)C(=O)O)C(=O)N1CCC[C@H]1C(=O)O` (stereo partly specified), the Potency entry in [1] and in assay [7] was “inactive” each time.

As to `CCCC(CCC)C(=O)O`, the Potency result in assay [1], in [7], in [13], in assay [14], in assay [9] and in [10] was “inactive” throughout. For the same compound, the Potency entry in assay [11] and in assay [12] was “inactive” throughout. In addition, the viability in [8] is 112%.

As for `CN1C2CCC1CC(OC(=O)C(CO)c1ccccc1)C2` (stereo unspecified), the Potency result in [1], in assay [7], in [14], in assay [9], in assay [11] and in [12] was “inactive” throughout. The viability in assay [8] is 89.7%.

Turning to `Cn1c(=O)c2c(ncn2C)n(C)c1=O`, the Potency result in [1], in [7], in assay [13], in assay [9], in [10] and in [11] was “inactive” each time. Also, the Potency entry in assay [12] is “inactive”. Moreover, in assay [8], the viability was 97.8%.

For the compound `CC[N+](CC)(CC)CC`, the Potency entry in assay [1] and in assay [7] was “inactive” each time.

On to `C=C[C@H]1CN2CC[C@@H]1C[C@@H]2[C@@H](O)c1ccnc2ccc(OC)cc12`, for which the Potency result in assay [1] and in [7] was “inactive” in each case.

With `Cn1c(=O)c2[nH]cnc2n(C)c1=O`, the Potency entry in assay [1], in [7], in [13], in assay [14], in assay [9] and in [10] was “inactive” each time. The Potency entry in [11] and in [12] was “inactive” in each case.

Consider `OCCN(CCO)c1nc(N2CCCCC2)c2nc(N(CCO)CCO)nc(N3CCCCC3)c2n1`, for which the Potency entry in [1], in [7], in [10] and in assay [12] was “inactive” in each case.

With `O=C1CC2(CCCC2)CC(=O)N1CCCCN1CCN(c2ncccn2)CC1`, the Potency result in [1] and in [7] was “inactive” in each case.

On to `COc1nc(C)nc(Cl)c1NC1=NCCN1`, for which the Potency result in assay [1], in [7], in assay [13], in assay [9], in assay [10] and in assay [11] was “inactive” each time. Besides, the Potency result in [12] was “inactive”. The viability in assay [8] is 107%.

Take `CCC1(c2ccccc2)C(=O)NCNC1=O`: the Potency result in assay [1], in assay [7], in assay [13], in [14], in assay [9] and in assay [10] was “inactive” throughout. Moreover, the Potency result in assay [11] and in assay [12] was “inactive” in each case. For the same compound, the viability in assay [8] was 109%.

Take `O=C1CCC(c2ccc(-n3ccnc3)cc2)=NN1`: the Potency result in assay [1] and in assay [7] was “inactive” each time.

As for `CC(=O)OCC(CCn1cnc2cnc(N)nc21)COC(C)=O`, the Potency result in [1], in assay [7], in [13], in assay [14], in [9] and in [10] was “inactive” throughout. For the same compound, the Potency entry in assay [11] and in assay [12] was “inactive” throughout. In assay [8], the viability was 121%.

For `O=c1[nH]cnc2[nH]ncc12`, the Potency result in assay [1], in assay [7], in [13], in assay [14], in [10] and in assay [11] was “inactive” in each case. Moreover, the viability in assay [8] is 124%.

For the compound `COc1cc2c(cc1OC)C1CC(=O)C(CC(C)C)CN1CC2` (stereo unspecified), the Potency result in [1], in assay [7], in [13], in assay [9], in assay [10] and in [11] was “inactive” throughout. The Potency entry in assay [12] was “inactive”. Besides, the viability in assay [8] is 109%.

As for `C[N+](C)(C)CCOP(=O)(O)OP(=O)([O-])OC[C@H]1O[C@@H](n2ccc(N)nc2=O)[C@H](O)[C@@H]1O`, the Potency result in [1] and in assay [7] was “inactive” in each case.

On to `Cn1cnc2c1c(=O)[nH]c(=O)n2C`, for which the Potency result in assay [1], in [7], in assay [13], in assay [14], in assay [9] and in assay [10] was “inactive” in each case. In addition, the Potency entry in assay [11] and in assay [12] was “inactive” in each case. Besides, the viability in assay [8] was 114%.

`CC(=O)[C@@]1(O)CC[C@H]2[C@@H]3CCC4=CC(=O)CC[C@]4(C)[C@H]3CC[C@@]21C`: the Potency result in assay [1] and in [7] was “inactive” throughout.

In the case of `O=C1c2ccccc2-c2n[nH]c3cccc1c23`, the Potency entry in assay [1] and in assay [7] was “inactive” in each case. Besides, the Potency in assay [13] was 4.68 µM (active); in assay [9], 13.2 µM (active).

As to `CN(C)CC[C@@H](c1ccc(Br)cc1)c1ccccn1`, the Potency result in [1] and in assay [7] was “inactive” throughout.

As for `COc1ccc2c(c1)c(CC(=O)O)c(C)n2C(=O)c1ccc(Cl)cc1`, the Potency result in assay [1], in assay [7], in assay [13], in [14], in assay [9] and in [10] was “inactive” throughout. The Potency entry in [11] and in [12] was “inactive” throughout. Moreover, in assay [8], the viability is 114%.

As for `CCN(CC)c1ncnc2c1ncn2[C@@H]1O[C@H](COP(=O)(O)OP(=O)(O)C(Br)(Br)P(=O)(O)O)[C@@H](O)[C@H]1O`, the Potency result in assay [1] and in [7] was “inactive” each time.
